Activity calls are given as the source filed them. Rule for the calls: active = hit-call score of the fitted dose curve at least 0.9, where 1 is the maximum; inactive = score below 0.9.

Results on 19 molecules are retold here after PubChem BioAssay (EPA / NIEHS).

The assay in a line: CCTE_Shafer_MEA_acute_interburst_interval_mean: CCTE's Neural Acute Assay for Mean Interburst Interval, Shafer Lab (AID 2284016).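 Note: percent change of mean interburst interval versus each well's own pre-dose baseline.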 The method, then: CCTE_Shafer_MEA_acute assay is conducted using Axion Biosystems 48 well microelectrode array (MEA) plates and Maestro recording system. Each well of the MEA plate contains a grid of 16 microelectrodes embedded in the culture surface. Electrically active cells, such as neurons, can be cultured over the electrodes, and electrical activity in these cells can be recorded extracellularly. The spontaneous firing of neurons is captured from each electrode on a microsecond timescale providing both temporally and spatially precise data. […] The CCTE_Shafer_MEA_acute assay uses primary cultures of rat cortical neurons. As these cultures mature over time, neural networks develop functional activity and form cohesive networks in which electrical activity can be highly coordinated. Baseline 40-minute recordings are made on days post-plating 13 or 15, followed by a secondary 40-minute recording after chemical exposure.CCTE_Shafer_MEA_acute_interburst_interval_mean is a component of the CCTE_Shafer_MEA_acute assay. It measures the average time between the start of consecutive single-electrode bursts (temporally-clustered groups of action potential firing) during a recording in a microelectrode array (MEA) using Axion Biosystems Maestro 768 channel amplifier with the AxIS adaptive spike detector. The recordings before and after chemical treatment are used to calculate a percent change in the mean inter-burst interval in each well.Data from the assay component CCTE_Shafer_MEA_acute_interburst_interval_mean was analyzed into 1 assay endpoint. This assay endpoint, CCTE_Shafer_MEA_acute_interburst_interval_mean, was analyzed in the negative analysis fitting direction relative to DMSO as the negative control and baseline of activity. Using a type of functional reporter, gain or loss-of-signal activity can be used to understand electrical activity.
Spontaneous activity in the cortical cultures was recorded using an Axion Biosystems Maestro 768 channel amplifier and Axion Integrated Studios (AxIS) v1.8 (or later) software. The amplifier recorded from all channels simultaneously (gain = 1200 x; sampling rate = 12.5 kHz/channel): raw signals were filtered with a Butterworth band-pass filter (300-5000 Hz), which filters out slower local field potentials leaving only fast potentials, i.e., "spikes", arising from extracellular currents associated with action potentials (Pine 2006; Wheeler and Nam 2011). On-line spike detection of filtered signals was conducted with the AxIS adaptive spike detector, using a threshold of 8x the root mean squared (rms) noise on each channel. Any electrodes with rms noise levels greater than 5 uV were grounded (e.g., no data were recorded). Once grounded, an electrode was grounded for the duration of the experiment. All recordings were conducted at 37 C. Wells were deemed usable if on the day of the exposure >/= 10 electrodes were active (defined as >/= 5 spikes/min). On DIV 13 or 15, a minimum of three wells from one cortical culture preparation were treated with each compound (0.03-40 uM). Prior to recording baseline activity, each mwMEA plate was placed in the Maestro at 37 C and allowed to sit for 20 min while firing rates stabilized. Baseline activity (40 min) was recorded before the addition of each compound. An additional 40 min of spontaneous activity was recorded in the presence of each compound. Changes in network parameters relative to baseline were assessed following compound treatment.
Consider `CC(C)(C)c1cc(O)ccc1O`, for which the call was inactive.
Still for that read-out and setting: to `C=C(C)C(=O)[O][Sn]([CH2]CCC)([CH2]CCC)[CH2]CCC` belongs “inactive”; to `CC(C)(OO)c1ccccc1`, “inactive”; to `O=C1C2(Cl)C3(Cl)C4(Cl)C(Cl)(Cl)C5(Cl)C3(Cl)C1(Cl)C5(Cl)C24Cl` (centres undefined), “inactive”.
Still for that read-out and setting: the same measure for `C[C@]12CCC(=O)C[C@@H]1CC[C@@H]1[C@@H]2CC[C@]2(C)[C@@H](O)CC[C@@H]12`: “inactive”.
`CCC(C)(C)c1ccc(O)c(C(C)(C)CC)c1`: the molecule was classed as inactive.
As for `CCOP(=S)(OCC)SCSP(=S)(OCC)OCC`, the molecule was called inactive.
Consider `CCC(=O)C(CC(C)N(C)C)(c1ccccc1)c1ccccc1` (centres undefined), for which the result was inactive.
On to `CC(=O)[O][Hg][c]1ccccc1`, for which the AC50 (commonly the concentration giving half of the maximal activity seen) was 0.941 µM (active).
On to `CC(C)(C)CC(C)(C)c1ccc(O)cc1`, for which the AC50 was 5 µM (active).
On the same count and under the same terms, the same measure for `CC(C)(c1ccccc1)c1ccc(O)c(C(C)(C)c2ccccc2)c1`: 4.19 µM (active).
`CC(=O)OC(c1ccccc1)C(Cl)(Cl)Cl` (centres undefined): the molecule was classed as inactive.
With `CCCCCCCCc1ccc(O)cc1`, the AC50 was 5 µM (active).
In the case of `COC(=O)Cc1ccccc1`, the molecule was called inactive.
Turning to `O=C(Nc1ccc2[nH]ccc2c1)c1cc2cc(F)ccc2n1Cc1cccc(F)c1`, the AC50 was 4.2 µM (active).
On to `ClC1(Cl)C2(Cl)C3(Cl)C4(Cl)C(Cl)(Cl)C5(Cl)C3(Cl)C1(Cl)C5(Cl)C24Cl` (centres undefined), for which the molecule was called inactive.
Same read-out and setting: to `O=C(O)C(F)(F)C(F)(F)C(F)(F)C(F)(F)C(F)(F)C(F)(F)C(F)(F)C(F)(F)C(F)(F)C(F)(F)F` belongs “inactive”.
In the case of `CCN1CCC2(CC1)COc1cc3c(cc12)N(C(=O)c1ccc(-c2ccc(-c4nnc(C)o4)cc2C)cc1)CC3`, the outcome was inactive.
Same read-out and setting: to `O=C(O)C(Cl)(Cl)Cl` belongs “inactive”.
